High-throughput results as filed in PubChem.
Giardia FBPA inh – qHTS Assay for Inhibitors of Fructose-1,6-bisphosphate Aldolase from Giardia Lamblia; 0.71% of 290,000 active; Potency, µM (series often up to 59.6 µM), actives largely listed as inhibitors; purified Giardia FBPA; AID 2451, 2010; also: nearly all actives have a fitted effect of over 55% in size
Target sequence (A8B2U2 whole entry, looked up): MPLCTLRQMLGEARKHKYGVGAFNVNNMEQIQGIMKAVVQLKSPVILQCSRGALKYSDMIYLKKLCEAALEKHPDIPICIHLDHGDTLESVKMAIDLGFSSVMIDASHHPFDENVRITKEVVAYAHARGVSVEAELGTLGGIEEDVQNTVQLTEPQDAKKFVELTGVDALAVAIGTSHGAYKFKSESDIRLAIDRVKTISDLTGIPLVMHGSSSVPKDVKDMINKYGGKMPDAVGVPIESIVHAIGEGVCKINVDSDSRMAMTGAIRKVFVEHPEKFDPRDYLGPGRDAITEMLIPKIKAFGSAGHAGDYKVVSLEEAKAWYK
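40 nM FBPA preincubated 10 min at RT with compound (up to 57.5 uM final), then substrate plus GAPDH/TPI/NAD/arsenate coupling and diaphorase/resazurin added. Fluorescence read after 20 min at RT, 525/598 nm.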
FMDV antiviral – High Throughput Screening for Foot and Mouth Disease Virus Antivirals; FMDV antiviral cell-based qHTS; Potency, µM (titrated, usually from 57.9 µM), usual class: inhibitors; 1.2% of 410,000 active; calls by dose curve; tested in HEK293T cells; also: read-out not given here; nearly all actives have a fitted effect of over 45% in size
HCV inhibitor – qHTS Assay for Inhibitors of Hepatitis C Virus (HCV). Huh7.5.1 HCVcc-Cre infection, luciferase reporter, 44 h. Potency, µM (doses to about 41.8 µM), usual class: inhibitors. 3.4% of 340,000 active. AID 651820, 2012
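Infectious HCV cell culture screen: compound-treated cells (1,000/well, pre-plated 4 h) are infected with HCVcc-Cre at roughly 0.5 moi and grown 44 h. Infection is quantified by luciferase signal after 15 min substrate incubation at room temperature.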
Vaccinia mCherry – qHTS for Stage-Specific Inhibitors of Vaccinia Orthopoxvirus: mCherry Reporter Primary qHTS | Vaccinia virus mCherry reporter infection, fluorescence | Potency, µM (highest dose often 36.5 µM), hits mostly inhibitors | 0.63% of 310,000 active | AID 720579, 2013; calls by dose curve; tested in A549 cells; also: nearly all actives have a fitted effect of over 35% in size
VACV Venus inh – qHTS for Stage-Specific Inhibitors of Vaccinia Orthopoxvirus: Venus Reporter Primary qHTS; Vaccinia virus Venus reporter expression, fluorescence; Potency, µM (titrated, usually from 36.5 µM), hits mostly inhibitors; 0.46% of 330,000 active; AID 720580, 2013; calls by dose curve; tested in A549 cells; also: nearly all actives have a fitted effect of over 30% in size
HCMV antiviral – qHTS Assay for inhibitors of the human cytomegalovirus (HCMV); activity change, negative = inhibition, % at 57.5 µM; HFF cells, HCMV-luciferase reporter, 72 h; stronger effect = lower value; AID 1259415, 2018; 4.5% of 410,000 active; in the data active = activity change below about -60%; inconclusive = no clear call, values can overlap the other calls; inactive = above about -39%
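Two-dose cell screen: HFF monolayers treated with compounds and infected with luciferase-expressing HCMV at 1 PFU/cell, 72 h at 37C, then lysed for luciferase measurement.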
Of the large screens only hits and unclear results are named; the others gave an inactive call; ! = repeats disagree. Sampled rows, rich in hits. Any-hit rate of the full collection: about 7.5%. Unless noted, calls follow the shape of the dose curve; as a rule, active = well fitted curve in the direction sought with a large enough effect; inconclusive = small, poorly fitted or top-dose-only effect, or another doubt; inactive = no such curve, though single readings can be large; an effect the other way counts as inactive or inconclusive.

CC(C)C[C@H]1CNC(=O)C(=O)N1C[C@H]1CCCN1C[C@H](CC(C)C)N1C[C@H](CC(C)C)N(CCc2ccccc2)C(=O)C1=O	none (no result: Giardia FBPA inh, HCV inhibitor)
COc1cc(C2C(C#N)=C(C)NC3=C2C(=O)CC(C)(C)C3)cc(OC)c1O (stereo not given)	Giardia FBPA inh inconclusive, HCMV antiviral -61 (no result: Vaccinia mCherry)
CCC(C(=O)Nc1ccc(N2CCOCC2)c(S(=O)(=O)Nc2ccccc2OC)c1)c1ccccc1 (stereo not given)	HCV inhibitor inconclusive, HCMV antiviral -81.2 (no result: Giardia FBPA inh)
Cc1nc(N2CCCCC2)c2c(C)c(C(=O)Nc3cccc(C(F)(F)F)c3)sc2n1	FMDV antiviral inconclusive, HCV inhibitor 25µM, HCMV antiviral -60 (no result: Vaccinia mCherry, VACV Venus inh)
COc1ccc(Cl)cc1Nc1nc(C)cc(=O)[nH]1	HCV inhibitor 10µM, VACV Venus inh inconclusive (no result: Vaccinia mCherry)
CC(C)NC(=O)c1cnc2sc(N3CCCCCC3)nn2c1=O	none (no result: Giardia FBPA inh, HCV inhibitor)
CCCN(CCC)C(=O)CC(c1ccccc1)c1ccc(C)cc1O (stereo not given)	HCMV antiviral -69.7 (no result: HCV inhibitor)
COc1ccc(-c2ccc(C(=O)Nc3ccc(OC)nc3)c3occc23)c(C)c1	FMDV antiviral inconclusive, HCMV antiviral inconclusive (no result: Giardia FBPA inh, HCV inhibitor)
CCC1CN(C(=O)Nc2ccc(C)c(F)c2)c2ccccc2S1 (stereo not given)	none (no result: Giardia FBPA inh, HCV inhibitor)
COC(=O)C1=C(c2ccc(F)cc2OCc2ccccc2)C[C@@H]2CC[C@H]1N2C(=O)NCCOc1ccccc1Cl	HCV inhibitor inconclusive, VACV Venus inh inconclusive (no result: Giardia FBPA inh)
CC1=C(n2nnc([N+](=O)[O-])n2)C(c2cccnc2)C(C#N)=C(N)O1 (stereo not given)	Giardia FBPA inh 5µM, FMDV antiviral inconclusive, Vaccinia mCherry inconclusive
O=C(COc1ccc(C(=O)c2ccccc2)cc1)NCC(=O)Nc1ccccc1Br	none (no result: Vaccinia mCherry, VACV Venus inh)
CCCC(C)n1[nH]c(=O)c2c1NC(=O)CSC2c1ccc(OC)cc1 (stereo not given)	none (no result: Vaccinia mCherry)
COc1ccccc1CCn1cnc(Cc2cccc(F)c2)c1C(C)C	FMDV antiviral 22µM, HCMV antiviral inconclusive (no result: Giardia FBPA inh, HCV inhibitor)
Cc1cc(Oc2ccc(C#N)cc2)nc(NCc2ccccc2)n1	HCV inhibitor inconclusive, VACV Venus inh inconclusive
O=C(Nc1ccccc1)C1=C(c2ccccc2)S(=O)(=O)CCS1(=O)=O	FMDV antiviral 14.1µM, HCV inhibitor inconclusive, Vaccinia mCherry inconclusive, VACV Venus inh inconclusive, HCMV antiviral -92.7
CCCc1c(Cc2cccc(F)c2)ncn1CCc1ccccc1OC	HCMV antiviral -61 (no result: Giardia FBPA inh, FMDV antiviral, HCV inhibitor, Vaccinia mCherry, VACV Venus inh)
CCCNC(=O)c1cc2c(c(-c3cccc(-c4ccc(F)cc4)c3)n1)[C@H](CCO)N(S(=O)C(C)(C)C)C2 (stereo not given in full)	none (no result: Giardia FBPA inh, HCV inhibitor)
O=C(CN1CCN(c2ccccc2O)CC1)Nc1ccc(S(=O)(=O)N2CCCCCC2)cc1	FMDV antiviral inconclusive, HCV inhibitor inconclusive (no result: Giardia FBPA inh)
Cc1ccc2c(CNCCc3ccco3)c(C(=O)O)n(Cc3ccc(F)cc3)c2c1	HCMV antiviral -109 (no result: Giardia FBPA inh, HCV inhibitor)
Cc1[nH][nH]c(=O)c1C(c1ccc(-c2ccccc2C(=O)O)o1)c1c(C)[nH][nH]c1=O	Giardia FBPA inh 7.9µM
O=C(CN1CCN(c2ccccc2O)CC1)Nc1cc(S(=O)(=O)N2CCCC2)ccc1Cl	HCV inhibitor 11µM (no result: Giardia FBPA inh, Vaccinia mCherry, VACV Venus inh)
Oc1ccc(Br)cc1-c1cc(-c2ccccc2)n[nH]1	HCV inhibitor inconclusive
CC(=O)CSc1ccc(-c2nc3cc(C)c(C)cc3[nH]2)cn1	FMDV antiviral 8.9µM, HCV inhibitor inconclusive, HCMV antiviral -100
O=C(O)COc1ccccc1/C=N/NC(=O)CSc1nnc(SCc2ccccc2)s1	none (no result: Vaccinia mCherry, VACV Venus inh)
Cc1ccc(C(CC(=O)NCc2ccco2)c2ccccc2)c(O)c1 (stereo not given)	none
O=C(Nc1c2c(nn1-c1ccc(Cl)cc1)CS(=O)(=O)C2)c1ccc(Br)cc1	FMDV antiviral inconclusive, HCMV antiviral -76 (no result: Giardia FBPA inh, HCV inhibitor)
COc1cccc(-c2c(-c3cc(OC)cc(OC)c3)n(C)c3ccc(-c4cccc5[nH]ccc45)cc23)c1	HCV inhibitor inconclusive (no result: Giardia FBPA inh)
CC(C)c1ccc(NC(=O)N[C@H]2CC[C@@]34CCCN3C(=O)CCC[C@H]4[C@H]2C)cc1	none (no result: Giardia FBPA inh, FMDV antiviral, HCV inhibitor, Vaccinia mCherry, VACV Venus inh)
